Data from PubChem BioAssay AID1159580 (chemical genetic matrix, 2015).
Screen size: about 5,500 compounds; about 2,000 (36%) were called active. Not shown: some 18% with an inconclusive outcome. Rule as the data show it: active = normalized growth mostly below about 0.91 (no sharp cut-off); inconclusive = no clear call, values can overlap the other calls; inactive = mostly above about 0.92. The list shows a part of the results.

Test: chemical genetic growth profiling, strain panel (AID 1159580);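 also: tested at 20 µM; growth read once vehicle control cultures reached saturation at 30 °C; 1 = growth at the plate median or of vehicle wells; lower values mean less growth of the strain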
Conditions: growth OD

Measured: normalized growth

CC(=C(CCOP(=O)(O)O)SC(=O)c1ccccc1)N(C=O)Cc1cnc(C)nc1N
inactive: S. cerevisiae deletion strains, locus YAL013W, strain DEP1, hits give low values 1.01 | S. cerevisiae deletion strains, locus YBR021W, strain FUR4, hits give low values 1.01 | S. cerevisiae deletion strains, locus YBR229C, strain ROT2, hits give low values 1.01 | S. cerevisiae deletion strains, locus YCL029C, strain bik1, hits give low values 1 | S. cerevisiae deletion strains, locus YDL035C, strain GPR1, hits give low values 1.02 | S. cerevisiae deletion strains, locus YDL074C, strain BRE1, hits give low values 1.01 | S. cerevisiae deletion strains, locus YDL101C, strain DUN1, hits give low values 1.01 | S. cerevisiae deletion strains, locus YDL134C, strain PPH21, hits give low values 1.02 | S. cerevisiae deletion strains, locus YDL185W, strain tfp1, hits give low values 1.01 | S. cerevisiae deletion strains, locus YDL192W, strain arf1, hits give low values 1.01 | S. cerevisiae deletion strains, locus YDR101C, strain arx1, hits give low values 1 | S. cerevisiae deletion strains, locus YDR150W, strain NUM1, hits give low values 1.01 | S. cerevisiae deletion strains, locus YDR162C, strain NBP2, hits give low values 1.01 | S. cerevisiae deletion strains, locus YDR318W, strain mcm21, hits give low values 1.02 | S. cerevisiae deletion strains, locus YDR388W, hits give low values 1.01 | S. cerevisiae deletion strains, locus YDR502C, strain sam2, hits give low values 1.01 | S. cerevisiae deletion strains, locus YEL061C, strain CIN8, hits give low values 1.01 | S. cerevisiae deletion strains, locus YER110C, hits give low values 1.02 | S. cerevisiae deletion strains, locus YER155C, strain BEM2, hits give low values 1.01 | S. cerevisiae deletion strains, locus YER167W, strain BCK2, hits give low values 1.01 | S. cerevisiae deletion strains, locus YGL078C, strain dbp3, hits give low values 1.02 | S. cerevisiae deletion strains, locus YGL086W, strain mad1, hits give low values 1.01 | S. cerevisiae deletion strains, locus YGL248W, strain PDE1, hits give low values 1 | S. cerevisiae deletion strains, locus YGR135W, strain pre9, hits give low values 1.02 | S. cerevisiae deletion strains, locus YGR229C, strain SMI1, hits give low values 1.02 | S. cerevisiae deletion strains, locus YGR252W, strain gcn5, hits give low values 1 | S. cerevisiae deletion strains, locus YHR030C, strain SLT2, hits give low values 1.01 | S. cerevisiae deletion strains, locus YHR079C, strain IRE1 (second series), hits give low values 1.01 | S. cerevisiae deletion strains, locus YHR094C, strain hxt1, hits give low values 1.01 | S. cerevisiae deletion strains, locus YHR129C, strain ARP1, hits give low values 1 | S. cerevisiae deletion strains, locus YHR200W, strain rpn10, hits give low values 1.01 | S. cerevisiae deletion strains, locus YIL066C, strain RNR3, hits give low values 1.02 | S. cerevisiae deletion strains, locus YIL073C, strain SPO22, hits give low values 1.05 | S. cerevisiae deletion strains, locus YIL125W, strain kgd1, hits give low values 1.01 | S. cerevisiae deletion strains, locus YIR030C, strain dcg1, hits give low values 1.02 | S. cerevisiae deletion strains, locus YJL095W, strain BCK1, hits give low values 1.01 | S. cerevisiae deletion strains, locus YJL134W, strain LCB3, hits give low values 1.01 | S. cerevisiae deletion strains, locus YJL168C, strain set2, hits give low values 1.01 | S. cerevisiae deletion strains, locus YJL187C, strain SWE1 (second series), hits give low values 1.01 | S. cerevisiae deletion strains, locus YJR043C, strain POL32, hits give low values 1.01 | S. cerevisiae deletion strains, locus YJR075W, strain HOC1, hits give low values 1.01 | S. cerevisiae deletion strains, locus YKL009W, strain mrt4, hits give low values 1.01 | S. cerevisiae deletion strains, locus YKL068W, hits give low values 1.02 | S. cerevisiae deletion strains, locus YKL085W, strain MDH1 (second series), hits give low values 1.01 | S. cerevisiae deletion strains, locus YKL085W, strain MDH1, hits give low values 1.01 | S. cerevisiae deletion strains, locus YKL190W, strain CNB1, hits give low values 1.01 | S. cerevisiae deletion strains, locus YKR001C, strain vps1, hits give low values 1.01 | S. cerevisiae deletion strains, locus YLR039C, strain RIC1, hits give low values 1.02 | S. cerevisiae deletion strains, locus YLR058C, strain SHM2, hits give low values 1.02 | S. cerevisiae deletion strains, locus YLR102C, strain apc9, hits give low values 1.01 | S. cerevisiae deletion strains, locus YLR262C, strain YPT6, hits give low values 0.991 | S. cerevisiae deletion strains, locus YLR268W, strain sec22, hits give low values 1 | S. cerevisiae deletion strains, locus YLR330W, strain CHS5, hits give low values 1.01 | S. cerevisiae deletion strains, locus YLR342W, strain FKS1 (second series), hits give low values 1 | S. cerevisiae deletion strains, locus YLR371W, strain rom2, hits give low values 1.02 | S. cerevisiae deletion strains, locus YLR418C, strain cdc73, hits give low values 1.02 | S. cerevisiae deletion strains, locus YML016C, strain PPZ1, hits give low values 1.01 | S. cerevisiae deletion strains, locus YML032C, strain rad52, hits give low values 1.01 | S. cerevisiae deletion strains, locus YML124C, strain tub3, hits give low values 1.01 | S. cerevisiae deletion strains, locus YMR078C, strain ctf18, hits give low values 1.01 | S. cerevisiae deletion strains, locus YMR223W, strain ubp8, hits give low values 1.02 | S. cerevisiae deletion strains, locus YMR263W, strain SAP30, hits give low values 1.01 | S. cerevisiae deletion strains, locus YMR307W, strain GAS1, hits give low values 1.03 | S. cerevisiae deletion strains, locus YNL067W, strain RPL9B, hits give low values 1.01 | S. cerevisiae deletion strains, locus YNL128W, strain TEP1, hits give low values 1.02 | S. cerevisiae deletion strains, locus YNL233W, strain BNI4, hits give low values 1.03 | S. cerevisiae deletion strains, locus YNL250W, strain rad50, hits give low values 1.01 | S. cerevisiae deletion strains, locus YNL271C, strain bni1, hits give low values 1.02 | S. cerevisiae deletion strains, locus YNL298W, strain CLA4, hits give low values 1.01 | S. cerevisiae deletion strains, locus YNL307C, strain MCK1, hits give low values 1.02 | S. cerevisiae deletion strains, locus YNL322C, strain KRE1, hits give low values 1.01 | S. cerevisiae deletion strains, locus YNR052C, strain pop2, hits give low values 1.02 | S. cerevisiae deletion strains, locus YOL006C, strain TOP1, hits give low values 1.01 | S. cerevisiae deletion strains, locus YOL012C, strain htz1 1.14 | S. cerevisiae deletion strains, locus YOL147C, strain pex11, hits give low values 1.02 | S. cerevisiae deletion strains, locus YOR061W, strain CKA2, hits give low values 1.01 | S. cerevisiae deletion strains, locus YOR069W, strain VPS5, hits give low values 1.01 | S. cerevisiae deletion strains, locus YOR136W, strain idh2, hits give low values 1.02 | S. cerevisiae deletion strains, locus YOR144C, strain elg1, hits give low values 1.01 | S. cerevisiae deletion strains, locus YOR184W, strain ser1, hits give low values 1.02 | S. cerevisiae deletion strains, locus YOR316C, strain cot1, hits give low values 1.01 | S. cerevisiae deletion strains, locus YPL055C, strain LGE1, hits give low values 1.01 | S. cerevisiae deletion strains, locus YPR119W, strain clb2, hits give low values 1 | S. cerevisiae deletion strains, locus YPR141C, strain kar3, hits give low values 1.02 | S. cerevisiae deletion strains, locus YPR163C, strain tif3, hits give low values 1.01 | S. cerevisiae deletion strains, locus YPR167C, strain met16, hits give low values 1.01 | S. cerevisiae deletion strains, strain wtn01, hits give low values 1.01 | S. cerevisiae strains, strain wild type, hits give low values 1.01
